Source: PubChem BioAssay (National Center for Advancing Translational Sciences (NCATS))
Only some compounds are listed: those with a hit (about 2.3% of all), similar ones and a draw of the others.
Abeta rescue: compounds reversing amyloid beta toxicity in yeast; yeast expressing A-beta42, growth rescue, OD600, 48 h; response scale: 0% DMSO, 100% iron-clioquinol control; Potency, µM (top dose mostly 46.1 µM), usual class: activators; 0.063% of 410,000 active; AID 1347071; also: nearly all actives have a fitted effect of over 55% in size
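Yeast growth medium received pinned compounds, then yeast cells expressing toxic A-beta were added; plates incubated at 30 C for 48 hr. Growth read as absorbance at 600 nm, normalized to DMSO and equimolar FeCl3 plus clioquinol controls.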
FUS yeast rescue: suppressors of FUS proteinopathy in yeast. S. cerevisiae FUS-expressing, growth rescue, OD600, 24 h. Potency, µM (series often up to 76.6 µM), hits mostly activators. 0.24% of 390,000 active; also: nearly all actives have a fitted effect of over 55% in size
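S. cerevisiae expressing FUS from galactose induction served as the toxicity model. Growth after 24hr at 30C, read as absorbance at 600 nm, indicates suppression of toxicity; compounds dosed at several concentrations.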
Chronic BCR inh: chronic active BCR signaling inhibition; ABC-DLBCL IkBa-CBG/CBR reporter, luminescence ratio, 4 h; Potency, µM (series often up to 46.1 µM), actives largely listed as inhibitors; 0.05% of 340,000 active; AID 493014; active = well fitted inhibition curve with a large enough effect in the signal ratio, with a control signal flat, not every such curve was filed as active; inconclusive = small, poorly fitted or top-dose-only effect, or effect the other way, or a change in a side signal; the % refers to the signal ratio
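Compounds up to 46 uM were incubated four hours with TMD8 cells whose green CBG68 luciferase is fused to IkappaBalpha; red CBR luminescence normalised the signal, and concentration-effect curves were fitted to fusion, red and ratio data.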
aSyn rescue: rescues yeast growth from alpha-synuclein toxicity; Potency, µM (highest dose often 46.1 µM), actives largely listed as activators; 0.14% of 370,000 active; Yeast expressing alpha-synuclein, growth rescue, BacTiter-Glo, 24 h; also: nearly all actives have a fitted effect of over 65% in size
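Galactose-induced alpha-syn yeast (OD600=0.02, raffinose-pregrown) + pinned cpd, 24 hr, 30 deg C; growth by BacTiter-Glo luminescence. Growth restoration scores as activation.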
TDP-43 yeast inh: rescues yeast growth from TDP-43 toxicity; TDP-43 expressing yeast growth rescue, BacTiter-Glo, 24 h; Potency, µM (series often up to 46.1 µM), most hits filed as activators; 1.8% of 410,000 active; AID 652104; also: nearly all actives have a fitted effect of over 50% in size
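Yeast expressing TDP-43 (pregrown in raffinose, seeded at OD600=0.02 in galactose medium) exposed to compounds 24 hr at 30 deg C. Growth read by BacTiter-Glo luminescence; rescue of toxicity appears as increased signal.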
uPA generation: blocks generation of uPA at the cell surface. AID 540303. cell surface uPA generation assay, qHTS. 0.31% of 330,000 active. Potency, µM (top dose mostly 38.3 µM), usual class: inhibitors; active = well fitted inhibition curve with a large enough effect; inconclusive = small, poorly fitted or top-dose-only effect; inactive = no such curve, though single readings can be large or run the other way; tested in mouse RAW 264.7 cells; also: nearly all actives have a fitted effect of over 55% in size
Of the large screens only hits and unclear results are named; the others gave an inactive call. Unless noted, calls follow the shape of the dose curve; as a rule, active = well fitted curve in the direction sought with a large enough effect; inconclusive = small, poorly fitted or top-dose-only effect, or another doubt; inactive = no such curve, though single readings can be large; an effect the other way counts as inactive or inconclusive.

CC(C)(C)c1ccc(OCCON2C(=O)CCC2=O)c(Cl)c1	TDP-43 yeast inh 13µM
Cc1c(C)c2ccc(OCC(=O)N3CCC(C(=O)O)(c4ccccc4)CC3)cc2oc1=O	FUS yeast rescue inconclusive
CCN(CC)C(=O)[C@H]1C[C@H](CC(=O)NCc2ccc(OC)c(OC)c2)C(=O)N2CCc3c([nH]c4ccc(Cl)cc34)[C@]12C	Chronic BCR inh inconclusive, uPA generation 10µM
COc1ccc(CC(N)c2csc(NC(=O)Nc3ccccc3Oc3ccccc3)n2)cc1 (stereo unspecified)	FUS yeast rescue inconclusive (no result: Chronic BCR inh, uPA generation)
Cc1ccc(-n2cnn(-c3ccc([N+](=O)[O-])cc3[N+](=O)[O-])c2=O)cc1	Chronic BCR inh inconclusive, aSyn rescue inconclusive
N#CSCC(=O)N1c2ccccc2CCc2ccccc21	Abeta rescue inconclusive, Chronic BCR inh inconclusive, TDP-43 yeast inh 18µM (no result: FUS yeast rescue)
O=C(c1cn(Cc2ccccc2)c2ccccc12)C1CC1	none
O=C(c1ccc(F)cc1)C(CN1CCOCC1)c1ccccc1 (stereo unspecified)	Chronic BCR inh inconclusive, TDP-43 yeast inh 18µM (no result: FUS yeast rescue)
O=C(c1ccco1)c1cn(Cc2ccccc2)c2ccccc12	Chronic BCR inh inconclusive, TDP-43 yeast inh 22µM
CCc1cc2c(cc1-c1csc(C/C(N)=N/O)n1)C(C)(C)CCC2(C)C	TDP-43 yeast inh 22µM (no result: Chronic BCR inh, uPA generation)
Nc1cnn(-c2ccccc2)c(=O)c1Cl	none
CCCCn1c(O)c(C(CC)=NCc2ccc(F)cc2)c(=O)[nH]c1=O	FUS yeast rescue inconclusive, TDP-43 yeast inh 22.4µM
Cc1ccsc1C(=O)C1CCCN(Cc2ccccc2O)C1 (stereo unspecified)	none
C[C@]12CC[C@H]3[C@@H](CCC4=CC(=O)CC[C@@]43C)[C@@H]1CC[C@@H]2O	TDP-43 yeast inh inconclusive, uPA generation inconclusive
CC(C)(C)c1ccc(C(=O)Nc2ccc3nc(SCC(=O)N4CCCC4)sc3c2)cc1	FUS yeast rescue inconclusive, TDP-43 yeast inh inconclusive (no result: Chronic BCR inh, aSyn rescue, uPA generation)
c1ccc2c(c1)[nH]c1cnccc12	Chronic BCR inh inconclusive
CCC(=O)O[C@H]1CC[C@H]2[C@@H]3CCC4=CC(=O)CC[C@]4(C)[C@H]3CC[C@]12C	TDP-43 yeast inh 14.1µM (no result: Chronic BCR inh)
O=C(CCC(=O)N1CCOc2ccc(Cl)cc21)N1CCC2(CC1)OCCO2	none
COc1ccc2oc(=O)c(C(=O)OCc3ccccc3)cc2c1	Chronic BCR inh inconclusive, TDP-43 yeast inh inconclusive
CCN(CC)C(=O)c1ccc2c(c1)C1C(Cl)C(Sc3ccccc3[N+](=O)[O-])CC1C(C(=O)O)N2 (stereo unspecified)	FUS yeast rescue 40µM
COC(=O)C1=C(c2cccc(OCc3ccccc3)c2)C[C@@H]2CC[C@H]1N2C(=O)NCc1ccc(F)cc1	FUS yeast rescue inconclusive, uPA generation inconclusive
CC1C(OC(=O)CCC(=O)NC(C)(C)CO)O[C@H]2OC3(C)CC[C@H]4[C@H](C)CCC1C24OO3 (stereo partly specified)	Chronic BCR inh inconclusive, TDP-43 yeast inh 22.4µM
CC(=O)c1c(C)[nH]c(C(=O)OCc2cccc(Cl)c2)c1C	Chronic BCR inh inconclusive, TDP-43 yeast inh 15.8µM
O=C1N(CN2CCOCC2)c2ccccc2C1(O)c1c[nH]c2ccccc12 (stereo unspecified)	none
CC(C)(O)[C@H]1O[C@H]2CC[C@@]3(C)[C@@](O)(CC[C@H]4Cc5c([nH]c6ccccc56)[C@@]43C)C2=CC1=O	Abeta rescue inconclusive, FUS yeast rescue inconclusive, Chronic BCR inh inconclusive, TDP-43 yeast inh 22µM
CCC12CN3CC(CC)(CN(C1)C3c1cccnc1)C2=O (stereo unspecified)	none
O=C1c2ccccc2-n2nncc2C2c3cc(Br)ccc3CCN12 (stereo unspecified)	TDP-43 yeast inh 35µM (no result: Chronic BCR inh, uPA generation)
